About 2,000 (36%) of roughly 5,500 compounds were called active. Inconclusive results (about 18%) are left out. No stated cut-off is given here; in the data, active means normalized growth mostly below about 0.91 (no sharp cut-off); inconclusive means no clear call, values can overlap the other calls; inactive means mostly above about 0.92. The list shows a part of the results.
Test: chemical genetic growth profiling, strain panel (AID 1159580);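 further: tested at 20 µM; growth read once vehicle control cultures reached saturation at 30 °C; 1 = growth at the plate median or of vehicle wells; lower values mean less growth of the strain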
Settings: S. cerevisiae deletion strains, growth OD
[1] = locus YAL013W, strain DEP1, hits give low values
[2] = locus YBR229C, strain ROT2, hits give low values
[3] = locus YDL101C, strain DUN1, hits give low values
[4] = locus YDL134C, strain PPH21, hits give low values
[5] = locus YDR150W, strain NUM1, hits give low values
[6] = locus YEL061C, strain CIN8, hits give low values
[7] = locus YGR078C, strain PAC10, hits give low values
[8] = locus YHR030C, strain SLT2, hits give low values
[9] = locus YHR087W, strain rtc3, hits give low values
[10] = locus YJR043C, strain POL32, hits give low values
[11] = locus YJR075W, strain HOC1, hits give low values
[12] = locus YKL190W, strain CNB1, hits give low values
[13] = locus YLR039C, strain RIC1, hits give low values
[14] = locus YLR058C, strain SHM2 (second series), hits give low values
[15] = locus YLR085C, strain ARP6, hits give low values
[16] = locus YLR262C, strain YPT6, hits give low values
[17] = locus YML094W, strain GIM5, hits give low values
[18] = locus YMR219W, strain ESC1, hits give low values
[19] = locus YMR263W, strain SAP30, hits give low values
[20] = locus YNL128W, strain TEP1, hits give low values
[21] = locus YNL153C, strain GIM3, hits give low values
[22] = locus YNL298W, strain CLA4 (second series), hits give low values
[23] = locus YNL322C, strain KRE1, hits give low values
[24] = locus YNR030W, strain Alg12, hits give low values
[25] = locus YOL006C, strain TOP1, hits give low values
[26] = locus YPL055C, strain LGE1, hits give low values
[27] = locus YPL241C, strain CIN2, hits give low values
[28] = locus YPR135W, strain CTF4, hits give low values
[29] = locus YGR229C, strain SMI1, hits give low values
[30] = locus YMR307W, strain GAS1, hits give low values
[31] = locus YAR019C, strain CDC15, hits give low values
[32] = locus YBL105C, strain PKC1, hits give low values
[33] = locus YBR135W, strain CKS1, hits give low values
[34] = locus YBR136W, strain MEC1, hits give low values
[35] = locus YBR160W, strain CDC28, hits give low values
[36] = locus YDL017W, strain CDC7, hits give low values
[37] = locus YDL028C, strain MPS1, hits give low values
[38] = locus YDL108W, strain KIN28, hits give low values
[39] = locus YDL132W, strain cdc53, hits give low values
[40] = locus YDL214C, strain PRR2, hits give low values
[41] = locus YDR052C, strain DBF4, hits give low values
[42] = locus YDR054C, strain cdc34, hits give low values
[43] = locus YDR226W, strain ADK1, hits give low values
[44] = locus YDR477W, strain SNF1, hits give low values
[45] = locus YER123W, strain YCK3, hits give low values
[46] = locus YER133W, strain GLC7, hits give low values
[47] = locus YFL009W, strain cdc4, hits give low values
[48] = locus YFL029C, strain CAK1, hits give low values
[49] = locus YFR003C, strain YPI1, hits give low values
[50] = locus YFR019W, strain FAB1, hits give low values
[51] = locus YFR028C, strain CDC14, hits give low values
[52] = locus YGR040W, strain KSS1, hits give low values
[53] = locus YGR052W, strain FMP48, hits give low values
[54] = locus YGR092W, strain DBF2, hits give low values
[55] = locus YHR079C, strain IRE1, hits give low values
[56] = locus YHR082C, strain KSP1, hits give low values
[57] = locus YHR205W, strain SCH9, hits give low values
[58] = locus YIL147C, strain SLN1, hits give low values
[59] = locus YJL095W, strain BCK1, hits give low values
[60] = locus YJL128C, strain PBS2, hits give low values
[61] = locus YJL157C, strain FAR1, hits give low values
[62] = locus YJR016C, strain ILV3, hits give low values
[63] = locus YJR066W, strain TOR1 (second series), hits give low values
[64] = locus YJR066W, strain TOR1, hits give low values
[65] = locus YKL048C, strain ELM1, hits give low values
[66] = locus YKL067W, strain YNK1, hits give low values
[67] = locus YKL101W, strain HSL1, hits give low values
[68] = locus YKL193C, strain SDS22, hits give low values
[69] = locus YKL203C, strain TOR2, hits give low values
[70] = locus YLR113W, strain HOG1, hits give low values
[71] = locus YLR133W, strain CKI1, hits give low values
[72] = locus YLR403W, strain SFP1, hits give low values
[73] = locus YML070W, strain DAK1, hits give low values
[74] = locus YMR001C, strain CDC5, hits give low values
[75] = locus YMR205C, strain PFK2 (second series), hits give low values
[76] = locus YMR277W, strain FCP1, hits give low values
[77] = locus YNL006W, strain LST8, hits give low values
[78] = locus YNL020C, strain ARK1, hits give low values
[79] = locus YNL161W, strain CBK1, hits give low values
[80] = locus YNL183C, strain NPR1, hits give low values
[81] = locus YNL207W, strain RIO2, hits give low values
[82] = locus YNL222W, strain SSU72, hits give low values
[83] = locus YNL307C, strain MCK1 (second series), hits give low values
[84] = locus YOL078W, strain AVO1, hits give low values
[85] = locus YOL136C, strain PFK27, hits give low values
[86] = locus YOR061W, strain CKA2, hits give low values
[87] = locus YOR119C, strain RIO1, hits give low values
[88] = locus YOR231W, strain MKK1, hits give low values
[89] = locus YOR329C, strain SCD5, hits give low values
[90] = locus YPL031C, strain PHO85, hits give low values
[91] = locus YPL153C, strain RAD53, hits give low values
[92] = locus YPL204W, strain HRR25, hits give low values
[93] = locus YPL209C, strain IPL1, hits give low values
[94] = locus YPL256C, strain CLN2, hits give low values
[95] = locus YPR025C, strain CCL1, hits give low values
[96] = locus YPR106W, strain ISR1, hits give low values
[97] = locus YPR111W, strain DBF20, hits give low values
[98] = strain NNK1, hits give low values
[99] = strain TSCII, hits give low values

Measured: normalized growth

O=c1nc(-c2ccccc2)nc(-c2ccccc2)[nH]1
inactive: [1] 0.985 | [2] 1 | locus YCL061C, strain MRC1, hits give low values 0.999 | [3] 1.03 | [4] 0.955 | [5] 0.993 | [6] 0.97 | [7] 1 | [8] 0.972 | [9] 0.987 | [10] 0.986 | [11] 1 | [12] 0.96 | [13] 0.922 | [14] 0.993 | [15] 0.951 | [16] 0.902 | [17] 1.08 | [18] 1 | [19] 1.01 | [20] 0.968 | [21] 1.01 | [22] 0.944 | [23] 0.984 | [24] 0.989 | [25] 0.932 | [26] 1.01 | [27] 1.03 | [28] 0.991

S=c1nc(-c2ccccc2)[nH][nH]1
inactive: [1] 0.997 | [2] 1.01 | [3] 1.02 | [4] 0.979 | [5] 1.01 | [6] 0.992 | [7] 0.988 | [29] 0.994 | [8] 1.06 | [9] 1.01 | [10] 0.99 | [11] 0.982 | [12] 0.982 | [13] 1.02 | [14] 0.999 | [15] 1.03 | [16] 0.991 | [17] 1.11 | [18] 0.999 | [19] 0.998 | [30] 1.08 | [20] 0.985 | [21] 0.998 | [22] 0.992 | [23] 1 | [24] 1.01 | [25] 1.06 | [26] 1.03 | [27] 1.01 | [28] 1.02

CSc1nc(Sc2n[nH]c(-c3ccccc3)n2)cc(Sc2n[nH]c(-c3ccccc3)n2)n1
active: [70] 0.855
inactive: [31] 1.01 | [32] 0.99 | [33] 0.999 | [34] 1 | [35] 1 | [36] 0.995 | [37] 1.03 | [3] 0.991 | [38] 1.01 | [39] 0.995 | [40] 1.01 | [41] 0.995 | [42] 0.984 | [43] 1.01 | [44] 1.01 | [45] 1.03 | [46] 1 | [47] 1 | [48] 1.02 | [49] 0.99 | [50] 1 | [51] 1.01 | [52] 1.02 | [53] 1 | [54] 1.01 | [8] 1.13 | [55] 0.928 | [56] 1.22 | [57] 1 | [58] 1.01 | [59] 0.875 | [60] 0.978 | [61] 1.02 | [62] 1.01 | [63] 1.01 | [64] 1.2 | [65] 1.01 | [66] 1.01 | [67] 1.01 | [68] 1.02 | [69] 1.09 | [71] 1.01 | [72] 1.03 | [73] 1.01 | [74] 1.01 | [75] 1.02 | [76] 1.02 | [77] 1 | [78] 1.01 | [79] 1 | [80] 0.929 | [81] 1.01 | [82] 1.01 | [83] 1.01 | [84] 1.02 | [85] 1.03 | [86] 1.02 | [87] 1.05 | [88] 0.913 | [89] 1 | [90] 1.02 | [91] 1.01 | [92] 1.01 | [93] 0.998 | [94] 0.89 | [95] 1.01 | [96] 1 | [97] 1 | [98] 1.01 | [99] 1.01

CCOC(=N)c1ccc(F)c(Cl)c1
inactive: [1] 1.01 | [2] 0.995 | [3] 0.992 | [4] 1.02 | [5] 1.01 | [6] 1.01 | [7] 1.02 | [29] 1.02 | [8] 1.02 | [9] 0.995 | [10] 1.02 | [11] 1.01 | [13] 1.07 | [14] 1.01 | [15] 1.02 | [16] 1.06 | [17] 0.981 | [18] 1.02 | [19] 1.06 | [30] 1.07 | [21] 0.999 | [22] 1.06 | [23] 1.01 | [24] 1.01 | [25] 1.06 | [26] 1.02 | [27] 0.923 | [28] 1.05

CCOC(=O)C(NC(C)=O)(Nc1ccc(F)c(Cl)c1)C(F)(F)F (centres undefined)
active: [8] 1.19 [resistant]
inactive: [31] 0.992 | [32] 0.995 | [33] 0.983 | [34] 0.997 | [35] 0.991 | [36] 0.992 | [37] 0.995 | [3] 0.982 | [38] 0.997 | [39] 0.991 | [40] 1.01 | [41] 0.99 | [42] 0.997 | [43] 0.985 | [44] 1 | [45] 0.933 | [46] 0.994 | [47] 0.991 | [48] 0.994 | [49] 0.992 | [50] 0.973 | [51] 0.979 | [52] 0.988 | [53] 1.14 | [54] 0.97 | [55] 1.15 | [56] 1.14 | [57] 1.01 | [58] 0.99 | [59] 1.14 | [60] 0.963 | [61] 1.01 | [62] 0.998 | [63] 0.997 | [64] 1.18 | [65] 0.998 | [66] 1 | [67] 1.01 | [68] 0.979 | [69] 1.07 | [70] 1.11 | [71] 1.01 | [72] 1.01 | [73] 0.997 | [74] 0.984 | [75] 0.992 | [76] 0.988 | [77] 0.988 | [78] 1.01 | [79] 0.986 | [80] 1.16 | [81] 1 | [82] 0.989 | [83] 1.01 | [84] 0.981 | [85] 0.999 | [86] 1 | [87] 1 | [88] 1.11 | [89] 0.991 | [90] 1 | [91] 0.993 | [92] 0.996 | [93] 0.988 | [94] 1.12 | [95] 0.986 | [96] 0.99 | [97] 0.997 | [98] 1.01 | [99] 0.986
